Measured values from PubChem BioAssay.
A number with no mark means an inactive call. Active and inactive are the calls of the source. Unless noted, how the calls were made is not given here.

Assay: P. aeruginosa biofilm formation inhibitors, primary screen, PAO1 strain, BacTiter-Glo luminescence, LB-PBS (AID 1144)
Details: 12 h, higher = more signal

For `COC(=O)[C@@]1(Cc2ccc(OC)cc2)[C@H]2c3cc(C(=O)N4CCCC4)n(Cc4cc(C)n(C)n4)c3C[C@H]2CN1C(=O)c1ccccc1`, which z-score is on record?
The z-score was 0.463.

With `C=C(CCCC)C(=O)CC[C@H](OC(C)=O)c1ccc(OCCO)cc1` as the compound, how does the z-score read?
The z-score was -1.17.

For `COc1ccc(C(=O)Nc2cccc(CN3C(=O)[C@]4(O[C@H](CCn5cc([C@H](O)c6ccccc6)nn5)[C@@H]([Si](C)(C)c5ccc(OC)cc5)[C@@H]4C)c4ccccc43)c2)cc1`, which z-score is on record?
The z-score was -0.568.

Which z-score does the source give for `COCCOC(=O)N1C(=O)[C@@]2(c3cc(C#CC4=CCCCC4)ccc31)[C@H](C(=O)N1CCCCCCC1)[C@H]1C(=O)O[C@H](c3ccccc3)[C@H](c3ccccc3)N1[C@@H]2c1ccc(OCCO)cc1` here?
The z-score was -0.0896.

For `C=C(CCCC)/C(=C/C[C@H](OC(C)=O)c1ccc(OCCO)cc1)c1cc(C(=O)OC)ccc1OC`, which z-score is on record?
Its z-score is -0.8.

For `COc1ccc([Si](C)(C)[C@H]2[C@H](CC(=O)N3CCC[C@H]3CO)O[C@@]3(C(=O)N(Cc4ccc(N5CCC5=O)cc4)c4ccccc43)[C@@H]2C)cc1`, which z-score is on record?
The z-score was 0.0292.

For `[N-]=[N+]=NCc1ccccc1[C@@H]1OC(c2ccc(OCCCO)cc2)=N[C@]1(Cc1ccccc1N=[N+]=[N-])C(=O)NCCN1CCOCC1`, which z-score is on record?
The z-score was 1.07.

Which z-score does the source give for `O=C1C[C@@](C(=O)NCC(F)(F)F)(c2ccc([N+](=O)[O-])cc2)[C@@H](c2ccc(CO)cc2)N1CC12CC3CC(CC(C3)C1)C2` here?
Its z-score is -0.542.

Assay: CREB reporter modulators without forskolin, primary screen, cell-based, PC12, CRE-LacZ reporter, unstimulated (AID 1145)
Details: no forskolin, luminescence, 4.5 h, higher = more signal, called active from +8 up or from −8 down

For `C=CCC(OC(C)=O)[C@@H]1[C@@H](N(Cc2cc3ccccc3o2)C(=O)c2ccc(-c3ccccc3)cc2)c2cc(OCCCO)ccc2N1C(=O)Cc1ccc(OC)cc1` (stereo partly drawn), which z-score is on record?
Its z-score is 1.09.

Which z-score does the source give for `COCC(=C=CC[C@@H](O)c1ccc(OCCO)cc1)CCO` here?
The z-score was 0.0986.

Which z-score does the source give for `CC(C)(C)OC(=O)CC[C@]12N=C(c3ccc(OCCCO)cc3)O[C@H]1c1ccccc1N(Cc1ccccc1)C2=O` here?
Its z-score is 0.951.

With `O=C1OCCC/C=C\[C@H]2OC34C=CCN(c5ccc6ccccc6c5)C(=O)[C@H]3N(CCCO)C(=O)[C@@H]4C12` (stereo partly drawn) as the compound, how does the z-score read?
Its z-score is 2.9.

For `C=C/C=C/[C@@H]1C(=C)CN([C@@H](Cc2ccccc2)C(=O)OC)[C@H]1[C@@H](O)Cc1ccccc1`, which z-score is on record?
The z-score was 3.38.

Which z-score does the source give for `O=C1NC(=O)C2C1C=CC(C(O)c1ccccn1)N2Nc1ccc(Cl)cc1Cl` (stereo not drawn) here?
The z-score was 0.0535.

Which z-score does the source give for `CC(C)C[C@@H]1NC(=O)CNC(=O)[C@@]23C(=O)N[C@@H](Cc4ccccc4)C2[C@H](C)[C@@]2(C)O[C@H]2C3/C=C/C/C=C\CNC1=O` (stereo partly drawn) here?
The z-score was -0.417.

With `CCOC(=O)C1=C[C@@H](c2ccccc2)N(S(=O)(=O)c2ccc(C)cc2)[C@H]1c1ccccc1` as the compound, how does the z-score read?
The z-score was -0.275.

With `[N-]=[N+]=NCc1ccccc1C[C@]1(C(=O)N2CCOCC2)COC(c2ccc(OCCCO)cc2)=N1` as the compound, how does the z-score read?
The z-score was 1.69.

With `COCCOC(=O)N1C(=O)[C@@]2(c3cc(C#Cc4ccc(OC)cc4)ccc31)[C@H](C(=O)NC[C@H](O)c1ccccc1)[C@H]1C(=O)O[C@H](c3ccccc3)[C@H](c3ccccc3)N1[C@@H]2c1ccc(OCCO)cc1` as the compound, how does the z-score read?
The z-score was -1.42.

With `COCCOC(=O)N1C(=O)[C@@]2(c3cc(C#CCC(C(=O)OC)C(=O)OC)ccc31)[C@H](c1ccc(OCCO)cc1)N1[C@H](c3ccccc3)[C@H](c3ccccc3)OC(=O)[C@H]1[C@@H]2C(=O)Nc1nc2ccccc2s1` as the compound, how does the z-score read?
The z-score was 0.0384.

With `COCCOC(=O)N1C(=O)[C@@]2(c3cc(C#CCNC(N)=O)ccc31)[C@H](c1ccc(O)cc1)N1[C@H](c3ccccc3)[C@H](c3ccccc3)OC(=O)[C@H]1[C@@H]2C(=O)N1CCN(c2ncccn2)CC1` as the compound, how does the z-score read?
Its z-score is -0.589.

Which z-score does the source give for `COc1cc(C(O)C2C=CC3C(=O)N(Cc4ccccc4)C(=O)C3N2n2cnnc2)cc(OC)c1OC` (stereo not drawn) here?
The z-score was 0.636.

For `CCCCC=C[C@@H](NC(=O)c1ccccc1)c1ccccc1`, which z-score is on record?
The z-score was 0.969.

Which z-score does the source give for `COc1ccc([Si](C)(C)[C@@H]2[C@@H](CC(=O)N3Cc4ccccc4C[C@H]3CO)O[C@]3(C(=O)N(c4ccccc4)c4ccccc43)[C@H]2C)cc1` here?
Its z-score is 2.36.

With `CCOC(=O)C1=CCC(c2ccccc2)N(S(=O)(=O)c2ccc([N+](=O)[O-])cc2)C1` (stereo not drawn) as the compound, how does the z-score read?
The z-score was 1.23.

With `[N-]=[N+]=NCc1ccccc1[C@@H]1OC(c2ccc(OCCCO)cc2)=N[C@]1(Cc1ccccc1N=[N+]=[N-])C(=O)N1CCCCC1` as the compound, how does the z-score read?
Its z-score is -0.753.

With `C=CCN1C(=O)[C@]2(O[C@H](CCO)[C@@H]([Si](C)(C)c3ccc(OC)cc3)[C@@H]2C)c2cc(N3C(=O)COc4ccccc43)ccc21` as the compound, how does the z-score read?
The z-score was 27.2 (active).

Which z-score does the source give for `COCCCNC(=O)[C@@]1(c2ccc([N+](=O)[O-])cc2)CC(=O)N(CC23CC4CC(CC(C4)C2)C3)[C@@H]1c1ccc(CO)cc1I` here?
The z-score was -0.825.

For `CC(C)OC(=O)CC(=O)CC(O)c1ccc([N+](=O)[O-])cc1` (stereo not drawn), which z-score is on record?
Its z-score is 1.03.

With `CCOC(=O)C1=CCC(c2ccco2)N(S(=O)(=O)c2ccc(C)cc2)C1` (stereo not drawn) as the compound, how does the z-score read?
Its z-score is -0.0228.

Which z-score does the source give for `[N-]=[N+]=Nc1ccccc1[C@@H]1OC(c2ccc(OCCCO)cc2)=N[C@]1(Cc1ccccc1)C(=O)NCc1ccccc1` here?
Its z-score is 0.143.

For `[N-]=[N+]=NCc1ccccc1C[C@@]1(C(=O)N2CCCCC2)N=C(c2ccc(OCCCO)cc2)O[C@@H]1c1ccccc1CN=[N+]=[N-]`, which z-score is on record?
Its z-score is -0.114.

With `O=C1C2C=CC(C(O)c3ccc(I)cc3)N(Nc3ccccc3)C2C(=O)N1c1ccccc1` (stereo not drawn) as the compound, how does the z-score read?
Its z-score is -0.522.

With `CC(C)C(=C=CC[C@@H](O)c1cccc(OCCO)c1)C[C@@H](O)c1ccccn1` as the compound, how does the z-score read?
The z-score was 1.13.

With `COC(=O)[C@@]1(Cc2ccccc2CN=[N+]=[N-])N=C(c2ccc(OCCCO)cc2)O[C@H]1c1ccccc1` as the compound, how does the z-score read?
The z-score was 2.38.

Which z-score does the source give for `CCOC(=O)C[C@H]1[C@H](OC(=O)c2cc3ccccc3oc2=O)[C@@H](NC(=O)c2ccc3ccccc3c2)c2cc(OCCCO)ccc2N1C(=O)Cc1ccc(OC)cc1` here?
The z-score was 0.402.

For `COC(=O)[C@@]1(Cc2ccc(OC)cc2)[C@H]2c3cc(C(=O)N4CCCC4)n(Cc4cc(C)n(C)n4)c3C[C@H]2CN1C(=O)c1ccccc1`, which z-score is on record?
Its z-score is -0.375.

Which z-score does the source give for `C=C(CCCC)C(=O)CC[C@H](OC(C)=O)c1ccc(OCCO)cc1` here?
Its z-score is 5.09.

For `COc1ccc(C(=O)Nc2cccc(CN3C(=O)[C@]4(O[C@H](CCn5cc([C@H](O)c6ccccc6)nn5)[C@@H]([Si](C)(C)c5ccc(OC)cc5)[C@@H]4C)c4ccccc43)c2)cc1`, which z-score is on record?
Its z-score is -0.36.

For `COCCOC(=O)N1C(=O)[C@@]2(c3cc(C#CC4=CCCCC4)ccc31)[C@H](C(=O)N1CCCCCCC1)[C@H]1C(=O)O[C@H](c3ccccc3)[C@H](c3ccccc3)N1[C@@H]2c1ccc(OCCO)cc1`, which z-score is on record?
Its z-score is -0.199.

With `C=C(CCCC)/C(=C/C[C@H](OC(C)=O)c1ccc(OCCO)cc1)c1cc(C(=O)OC)ccc1OC` as the compound, how does the z-score read?
The z-score was 8.05 (active).

For `COc1ccc([Si](C)(C)[C@H]2[C@H](CC(=O)N3CCC[C@H]3CO)O[C@@]3(C(=O)N(Cc4ccc(N5CCC5=O)cc4)c4ccccc43)[C@@H]2C)cc1`, which z-score is on record?
The z-score was 0.18.

With `[N-]=[N+]=NCc1ccccc1[C@@H]1OC(c2ccc(OCCCO)cc2)=N[C@]1(Cc1ccccc1N=[N+]=[N-])C(=O)NCCN1CCOCC1` as the compound, how does the z-score read?
Its z-score is 0.895.

For `O=C1C[C@@](C(=O)NCC(F)(F)F)(c2ccc([N+](=O)[O-])cc2)[C@@H](c2ccc(CO)cc2)N1CC12CC3CC(CC(C3)C1)C2`, which z-score is on record?
The z-score was 0.324.
